Measurements taken from PubChem BioAssay (Tox21).
“And” between values parts separate entries of the source, which are not always exact repeats. Equal values may be shown once. Inconclusive results are not listed. Values without a mark were called inactive. The source made the active and inactive calls. Calls come from the whole dose curve; as a rule, active = well fitted activation curve with a large enough effect in the repeat runs; inconclusive = weak or mixed curves; inactive = flat fitted curve, though single readings scatter.

assay: A CellTox Green Cytotoxicity Assay to monitor cytotoxicity in HepG2 cells - 24 hour (AID 1224878); details: CellTox Green fluorescence; series mostly up to 76.8 µM; cytotoxicity: at the top concentration; note: nearly all actives have a fitted effect of over 45% in size
From the text: National Center for Advancing Translational Sciences [NCATS]
NIH Chemical Genomics Center [NCGC]
U.S. Environmental Protection Agency [EPA]
National Institutes of Environmental Health Sciences [NIEHS]
National Toxicology Program [NTP]
Cell-based models are critical for drug discovery. Determining the natural cytotoxic effects resulting from test compounds is an essential research activity. A CellTox Green Cytotoxicity Assay to monitor cytotoxicity in real time of continues cell culture during 40 hours of the compound treatment was used to screen Tox21 10K library compounds in HepG2 cells. CellTox Green Cytotoxicity Assay is a nonlytic, homogeneous, biofluorescent method to measure cytotoxicity in cell culture after experimental manipulation. The assay system uses a proprietary asymmetric cyanine dye that is excluded from viable cells but preferentially stains the dead cell's DNA. […] Viable cells produce no appreciable increases in fluorescence. Therefore, the fluorescence signal produced by the binding interaction with dead cell DNA is proportional to cytotoxicity.
The mixture of HepG2 cell suspension and reagents were dispensed at 600cells/6 ul/well in 1536-well tissue culture treated black solid bottom plates using a Multidrop dispenser. After the assay plates were incubated at a 37 C/5% CO2 incubator for 5 hours, 23 nL of compounds dissolved in DMSO, positive and negative controls was transferred to the assay plate by a pintool work station. The plates were incubated at 37 C for 40 hours. The fluorescence intensity were measured at 0h, 8h, 16h, 24h, 32h and 40h time points using ViewLux plate reader during compound treatment.
% is set by controls: 0 for no effect and ±100 for the full control effect; potency is the fitted concentration of half-maximal effect.

**Q.** For `CC(=O)[C@H]1CC[C@H]2[C@@H]3C=CC4=CC(=O)CC[C@@]4(C)[C@@H]3CC[C@]12C`, which “cytotoxicity” value is on record?
**A.** -1.45% [at 35.3 µM]

**Q.** With `Cc1ccc(Nc2nccc(N(C)c3ccc4c(C)n(C)nc4c3)n2)cc1S(N)(=O)=O` as the molecule, how does the “cytotoxicity” value read?
**A.** 0.859% [at 35.3 µM]

**Q.** Which “cytotoxicity” value does the source give for `CCCOCCOCCO` here?
**A.** 0.916%

**Q.** Which “cytotoxicity” value does the source give for `COc1cc2c(cc1OC)-c1cc(=Nc3c(C)cc(C)cc3C)n(C)c(=O)n1CC2` here?
**A.** 16.2% [at 35.3 µM]

**Q.** For `Cc1oncc1C(=O)Nc1ccc(C(F)(F)F)cc1`, which “cytotoxicity” value is on record?
**A.** 0.301% [at 35.3 µM]

**Q.** For `CO[C@@]12[C@H](COC(N)=O)C3=C(C(=O)C(C)=C(N)C3=O)N1C[C@@H]1N[C@@H]12`, which Potency is on record?
**A.** 8.49 µM (active)

**Q.** With `CCCCCCCC/C=C\CCCCCCCC(=O)OC` as the molecule, how does the “cytotoxicity” value read?
**A.** -4.01%

**Q.** For `OC/C(Br)=C(\Br)CO`, which “cytotoxicity” value is on record?
**A.** -9.18%

**Q.** Which Potency does the source give for `COCc1c(C(C)C)nc(C(C)C)c(/C=C/[C@@H](O)C[C@@H](O)CC(=O)O)c1-c1ccc(F)cc1` here?
**A.** 301 nM (active) and 4.32 µM (active)

**Q.** For `O=C(O)c1cccnc1C(=O)O`, which “cytotoxicity” value is on record?
**A.** -0.0334%

**Q.** For `CC(COc1ccc(C(C)(C)C)cc1)OS(=O)OCCCl` (stereo not given), which “cytotoxicity” value is on record?
**A.** -3.95%

**Q.** Which “cytotoxicity” value does the source give for `Nc1c(I)cc(I)c(C(=O)N(CCC(=O)O)c2ccccc2)c1I` here?
**A.** 3.96% [at 35.3 µM]

**Q.** With `CC#N` as the molecule, how does the “cytotoxicity” value read?
**A.** -1.73%

**Q.** Which “cytotoxicity” value does the source give for `CCn1cc(C(=O)O)c(=O)c2cc(F)c(N3CCNCC3)nc21` here?
**A.** 1.24% [at 35.3 µM]

**Q.** With `C/C=C(\C)C(=O)OCCC(C)CCC=C(C)C` (stereo not given) as the molecule, how does the “cytotoxicity” value read?
**A.** -1.85%

**Q.** With `O=C(CS)OCCOC(=O)CS` as the molecule, how does the “cytotoxicity” value read?
**A.** -1.83%

**Q.** Which “cytotoxicity” value does the source give for `CCN(CC)CCNC(=O)c1ccc(NC(C)=O)cc1` here?
**A.** -1.57% [at 35.3 µM]

**Q.** For `CC(C)OCC1CO1` (stereo not given), which “cytotoxicity” value is on record?
**A.** -9.48%

**Q.** For `CC1(C)O[C@@H]2C[C@H]3[C@@H]4CCC5=CC(=O)C=C[C@]5(C)[C@H]4[C@@H](O)C[C@]3(C)[C@]2(C(=O)CO)O1`, which “cytotoxicity” value is on record?
**A.** -12.5% [at 35.3 µM]

**Q.** For `C=CC(C)(O)CCCC(C)CCCC(C)CCCC(C)C` (stereo not given), which “cytotoxicity” value is on record?
**A.** -7.54%

**Q.** Which “cytotoxicity” value does the source give for `CC(=O)Nc1ccc(N)cc1` here?
**A.** -5.6%

**Q.** Which “cytotoxicity” value does the source give for `C=CC(C)(C)CC(=O)OC` here?
**A.** -0.547%

**Q.** For `COC(=O)CC(=O)C(C)(C)C`, which “cytotoxicity” value is on record?
**A.** 0.959%

**Q.** With `CC(=N\O)/C(C)=N/O` as the molecule, how does the “cytotoxicity” value read?
**A.** 1.91%

**Q.** For `O=C(O)c1cccc(O)c1`, which “cytotoxicity” value is on record?
**A.** -4.55%

**Q.** For `C/C=C/C=C/CCCCCCCO`, which “cytotoxicity” value is on record?
**A.** 7.14%

**Q.** For `CCCCCCCCSCCO`, which Potency is on record?
**A.** 43.6 µM (active)

**Q.** With `c1ccc(COCc2ccccc2)cc1` as the molecule, how does the “cytotoxicity” value read?
**A.** -10.6%

**Q.** For `CCCCCCCCCCCCCCCCBr`, which cytotoxicity is on record?
**A.** -6.35% [at 15.8 µM]

**Q.** For `COC(=O)c1cc(Cl)ccc1NS(=O)(=O)C(F)(F)F`, which “cytotoxicity” value is on record?
**A.** 2.13% [at 35.3 µM]

**Q.** With `CCCCCC=CCC=CCCCCCCCC(=O)OCC` as the molecule, how does the “cytotoxicity” value read?
**A.** 6.53% [at 35.3 µM]

**Q.** Which “cytotoxicity” value does the source give for `O=C(CCCCCCC(=O)Nc1ccccc1)NO` here?
**A.** 24% [at 35.3 µM]

**Q.** Which “cytotoxicity” value does the source give for `Cc1ccccc1N1C(=O)c2cc(S(N)(=O)=O)c(Cl)cc2NC1C` (stereo not given) here?
**A.** -2.34% [at 35.3 µM]

**Q.** Which Potency does the source give for `CNCCCC1c2ccccc2C=Cc2ccccc21` here?
**A.** 23.9 µM (active)

**Q.** Which “cytotoxicity” value does the source give for `COC(=O)[C@@H]1CC2=CC(=O)CC[C@]2(C)[C@@]23O[C@@H]2C[C@@]2(C)[C@@H](CC[C@@]24CCC(=O)O4)[C@H]13` here?
**A.** 7.84% [at 35.3 µM]

**Q.** With `COC(=O)Nc1nc2ccc(C(=O)c3cccs3)cc2[nH]1` as the molecule, how does the “cytotoxicity” value read?
**A.** 7.91% [at 35.3 µM]

**Q.** Which “cytotoxicity” value does the source give for `CCOC(=O)c1ccccc1OC` here?
**A.** -0.246%

**Q.** With `NC(=O)Nc1ccc(Cl)c(Cl)c1` as the molecule, how does the “cytotoxicity” value read?
**A.** -12.5%

**Q.** Which “cytotoxicity” value does the source give for `CC(C)CCCCCOC(=O)CCCCC(=O)OCCCCCC(C)C` here?
**A.** -1.02%

**Q.** For `CC(C)(C)CC(C)(C)c1ccc(OCCO)cc1`, which “cytotoxicity” value is on record?
**A.** 0.0897%
